Several values for one entry are separate records, joined by “and”; a condition that tells them apart may be missing. Equal values may be shown once. This is part of a sample that, as a whole, favours compounds with a hit. Of some 83,000 tested, about 20% had one in any assay.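 Single-concentration screen, 48 h exposure, 96-well plates. Endpoint: percent growth. Below 10 = active.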 Activity calls are given as the source filed them.

This test relates to HCC-2998 colon. Kind of test: NCI-60 one-dose screen, 48 h (100 = growth as untreated, 0 = no growth, -100 = all killed). As to conditions: 10 µM unless noted.
Take `O=C(CCCCCCNC(=O)C(O)(O)C(F)(F)F)Nc1ccc(-c2ccccc2)cc1`: the growth was -0.948% (active).
For `Brc1cccc(-c2cc(-c3cnc4c(c3)OCCO4)n[nH]2)c1`, the growth is 46.7% (inactive).
With `CS(=O)(=O)c1ccc(/C(=N/N=C(N)N)c2ccc(Cl)cc2)cc1`, the growth is 91.2% (inactive).
For `CCN1CCN(c2ccc(NC(=O)Nc3ccc4c(ccn4-c4ccnc(C(=O)NC)c4)c3)cc2C(F)(F)F)CC1`, the growth is 93.9% (inactive).
Then `Cc1ccc2c(n1)C(=O)C(Cl)=C(Nc1ccc(C#N)cc1)C2=O`, with 108% (inactive).
Then `NS(=O)(=O)c1ccc(Nc2nc(Nc3ccccc3)nc(N3N=C(c4ccc(Cl)cc4)CC3c3ccc(Cl)cc3)n2)cc1` (stereo not drawn), with 13.1% (inactive); and `COC(=O)c1cccc(NC2=C(Cl)C(=O)c3nc(C)ccc3C2=O)c1`, with 105% (inactive); and `C#CCN(C)CCCOc1ccc(NCc2ccc(/C=C/C(=O)NO)cc2)cc1Cl`, with -43.2% (active).
The value for `Cc1nc(N)sc1-c1csc(Nc2ccc(C(F)(F)F)cc2)n1` was 21% (inactive); that for `COc1ccc(-c2nc(C#N)c(N3CCC(S(=O)(=O)N4CCOCC4)CC3)o2)cc1` was 107% (inactive).
Regarding `O=C(CCCCCCN1CC(=O)N2[C@@H](c3ccc(Cl)s3)c3[nH]c4ccccc4c3C[C@H]2C1=O)NO`, the growth was 37.6% (inactive).
The value for `C#C[C@]1(O)CC[C@H]2[C@@H]3CC=C4c5sc(N(C)c6ccccc6)nc5CC[C@]4(C)[C@H]3CC[C@@]21C` was 109% (inactive); that for `COc1ccc(/C=N/NC(=O)c2c(N)nn(C)c2Nc2ccccc2)cc1Oc1ccccc1` was 101% (inactive).
On to `CCOC(=O)c1cccc(NC2=C(Cl)C(=O)C(C)=C(C)C2=O)c1`, for which the growth is 111% (inactive).
Consider `Cc1ccc(NC(=O)Nc2nc3ccc([N+](=O)[O-])cc3s2)cc1`, for which the growth is 6.19% (active).
Take `Oc1[nH]c2ccc(Cl)cc2c1N=Nc1nc(N=Nc2c(O)[nH]c3ccc(Cl)cc23)nc(N2CCOCC2)n1`: the growth is 75.5% (inactive).
Regarding `C[C@H](Nc1ncnc2ccc(-c3cnc(Cl)c(NS(C)(=O)=O)c3)cc12)c1ccccc1`, the growth is -77.3% (active).
Consider `Brc1ccc(-c2cc(-c3ccc4c(c3)OCCO4)n[nH]2)s1`, for which the growth is 42.1% (inactive).
Then `C/C=C/CC(C)C(O)[C@H](NC(=O)[C@@H]1CCCN1C(=O)[C@](C)(CC)NC(=O)CCCCCCCCC)C(=O)N[C@@](C)(CC)C(=O)N[C@@H](CCC(N)=O)C(=O)N[C@H](CCC(N)=O)C(=O)NC(C)(C)C(=O)NC(C)(C)C(=O)N[C@@H](CCC(N)=O)C(=O)N[C@H](CC(C)C)C(=O)N[C@H](CO)CC(C)C` (stereo partly drawn), with 32.6% (inactive) and -57.5% (active).
As for `CC(=C(c1ccc(OCCCN(C)C)cc1)c1ccc(OCCCN(C)C)cc1)c1ccc(Cl)cc1`, the growth was 81.7% (inactive).
Consider `CCc1cc2c(cc1Cl)nc1c(=O)[nH]c(=O)nc-1n2CCOCC(C)(C)C`, for which the growth was 84.1% (inactive).
As for `COc1ccc(/C=N/N=C(/c2ccccc2)c2ccc3nc(-c4ccc(Cl)cc4)[nH]c3c2)cc1`, the growth was 89.6% (inactive).
The value for `Cc1[nH]c(C(=O)Nc2ccc(S(=O)(=O)N3CCCCC3)cc2OCCOCCOCCOCCOCCOCCOCCOCCOCCOc2cc(S(=O)(=O)N3CCCCC3)ccc2NC(=O)c2[nH]c(C)c3c2CCCCC3=O)c2c1C(=O)CCCC2` was -38.4% (active); that for `Cc1csc(/N=C(N)/N=C(\N)c2cccc(C#N)c2)n1` was 87.7% (inactive); that for `CC1(C)CC[C@]23CC[C@]4(C)[C@H](CC[C@@H]5[C@@]6(C)CC[C@H](NCO)C(C)(C)[C@@H]6CC[C@]54C)[C@H]2[C@H]1OC3` was -24% (active).
Then `NC1CC2(CCN(c3cnc(C(=O)Nc4cc(F)cc5cccnc45)cn3)CC2)C1`, with 83.7% (inactive).
On to `COc1ccc(-c2cc(-c3ccc(N4CCOCC4)cc3)n3c(n2)nc2ccccc23)cc1OC`, for which the growth is 110% (inactive).
Take `CN1CCC[C@]2(C)[C@H]3CC[C@@H]4[C@@H]5[C@H]6OC[C@@]5(CCC6(C)C)CC[C@@]4(C)[C@]3(C)CC[C@H]2C1(C)C`: the growth was 45.8% (inactive).

The record behind these values is PubChem BioAssay (NCI).
